# HTT promoter inh: HTT promoter inhibition; HEK293 HTT promoter firefly luciferase reporter, 24 h; Potency, µM (doses to about 57.5 µM), inactives show at the top dose activity change, negative = inhibition, most hits filed as inhibitors; 48,000 tested, 0.93% active; AID 1508623; also: potency is read from the fitted curve at half-maximal effect; nearly all actives have a fitted effect of over 50% in size
#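 Quantitative HTS used concentration series of up to 57.5 uM final on HEK293 luciferase reporter cells, 24 h at 37 degrees C. Readout was Dual-Glo firefly luminescence.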
# HTT-AS act: activates huntingtin-antisense promoter activity; AID 1508624; 48,000 tested, 0.24% active; Potency, µM (series often up to 57.5 µM), for the others: at the top dose activity change, positive = activation, most hits filed as activators; HEK293 HTT-AS promoter firefly luciferase reporter, 24 h; response scale: percent change from vehicle, -100% = no light; also: potency is read from the fitted curve at half-maximal effect; nearly all actives have a fitted effect of over 55% in size
#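 HEK293 luciferase promoter-reporter cells (2,500/well) plated 24 h, then compounds added at up to 57.5 uM final for 24 h at 37 °C. Firefly luminescence by Dual-Glo, normalized to vehicle (0%) and zero RLU (-100%).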
# PMP22 txn prim: PMP22 gene transcription modulation; S16 Pmp22-F2sN Schwann cells, FLuc/NLuc coincidence luminescence, 24 h; Potency, µM (highest dose often 57.5 µM), for inactives: at the highest dose activity change, negative = inhibition, most hits filed as inhibitors; 43,000 tested, 2% active; active = clear falling dose curves in both reporters; inconclusive = both reporters move, but less clearly or upward; inactive = either reporter flat; the % is the NLuc reporter signal; also: potency is read from the fitted curve at half-maximal effect; % is scaled to controls: 0 for no effect and ±100 for the full control effect
#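 Schwann cells carrying the coincidence reporter were exposed to library compounds for 24 h at 37C, then lysed and read for FLuc and, after quenching, NLuc luminescence on a CCD imager.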
# S16 F2sN tox: cytotoxicity in S16 Pmp22-F2sN Schwann cells; S16 Pmp22-F2sN Schwann cells (luciferase reporters placed in the Pmp22 gene) viability, CellTiter-Glo, 24 h; Potency, µM (doses to about 57.5 µM), for the others: at the top dose activity change, negative = cytotoxicity, actives largely listed as cytotoxic; 43,000 tested, 0.48% active; also: potency is read from the fitted curve at half-maximal effect; % is scaled to controls: 0 for no effect and ±100 for the full control effect; nearly all actives have a fitted effect of over 65% in size
#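 Seed 500-1,000 S16 Pmp22-F2sN cells per well in phenol-red-free DMEM with 10% heat-inactivated FBS; pin-add 23 nL compound; incubate 24 h at 37C; add CellTiter-Glo, wait 15 min protected from light; read luminescence.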
# SKOV3 invasion: ovarian cancer metastasis inhibition, 3D TME model; SKOV3ip1-GFP adhesion/invasion on 3D omental model, fluorescence; 46,000 tested, 0.1% active; AID 1963576; Potency, µM (doses to about 45.8 µM), inactives show at the top dose activity change, negative = inhibition, most hits filed as inhibitors;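 also: potency is read from the fitted curve at half-maximal effect; plate controls were DMSO wells for no effect and tomatine positive control wells for full effect; nearly all actives have a fitted effect of over 65% in size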
#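 Primary human omental fibroblast/mesothelial 3D culture pre-formed 48 h. SKOV3ip1-GFP cells added with compounds (0.36-46 umol/L), incubated 2 h RT/16 h 37 C, fixed; GFP cells quantified at 488/509 nm.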
# mTORC1 inh: inhibitors of mTORC1 signaling in Tsc2-/- p53-/- MEF cells. Tsc2-/- p53-/- MEF, phospho-rpS6 immunofluorescence/PI, 24 h. 44,000 tested, 0.78% active. AID 493208. Potency, µM (highest dose often 38.3 µM), for the others: top-dose activity change, negative = inhibition, hits mostly inhibitors;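 also: potency is read from the fitted curve at half-maximal effect; plate controls were DMSO for no effect and rapamycin for full effect; nearly all actives have a fitted effect of over 50% in size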
#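 Tsc2-/-, p53-/- mouse embryonic fibroblasts (empty-vector line) exposed to compound 24 hrs at 37 C, fixed, immunostained for phospho-rpS6 and counterstained with propidium iodide. Acumen laser scanning gives % positive cells from Alexa 488/PI ratio, thresholded using 7.5 nM rapamycin; PI count gives viability.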
# NLuc sat counter: counter-screen for PMP22 expression modulators: NanoLuc inhibition, saturating substrate | 690 tested, 4% active | AID 1508638 | Secreted NLuc enzyme (filtered S16 cell medium), Nano-Glo luminescence | shares compounds with PMP22 txn prim | Potency, µM (doses to about 57.5 µM), inactives show at the top dose activity change, negative = inhibition, actives largely listed as inhibitors; also: potency is read from the fitted curve at half-maximal effect; % is scaled to controls: 0 for no effect and ±100 for the full control effect
# NLuc Km ctr: inhibits NanoLuc under Km conditions, PMP22 counter-screen; shares compounds with PMP22 txn prim; Potency, µM (titrated, usually from 57.5 µM), without a hit: at the top dose activity change, negative = inhibition, most hits filed as inhibitors; 690 tested, 5% active; secreted NLuc enzyme, coelenterazine luminescence, Km conditions; AID 1508639; also: potency is read from the fitted curve at half-maximal effect; % is scaled to controls: 0 for no effect and ±100 for the full control effect
# FLuc counter: inhibits firefly luciferase, PMP22 counter-screen | 690 tested, under 10 active | shares compounds with PMP22 txn prim | purified P. pyralis FLuc, luminescence, 10 min | Potency, µM (doses to about 57.5 µM), for inactives: at the highest dose activity, negative = inhibition, most hits filed as inhibitors; also: % of control where 0% means no effect
# Target sequence (P08659 whole entry, looked up): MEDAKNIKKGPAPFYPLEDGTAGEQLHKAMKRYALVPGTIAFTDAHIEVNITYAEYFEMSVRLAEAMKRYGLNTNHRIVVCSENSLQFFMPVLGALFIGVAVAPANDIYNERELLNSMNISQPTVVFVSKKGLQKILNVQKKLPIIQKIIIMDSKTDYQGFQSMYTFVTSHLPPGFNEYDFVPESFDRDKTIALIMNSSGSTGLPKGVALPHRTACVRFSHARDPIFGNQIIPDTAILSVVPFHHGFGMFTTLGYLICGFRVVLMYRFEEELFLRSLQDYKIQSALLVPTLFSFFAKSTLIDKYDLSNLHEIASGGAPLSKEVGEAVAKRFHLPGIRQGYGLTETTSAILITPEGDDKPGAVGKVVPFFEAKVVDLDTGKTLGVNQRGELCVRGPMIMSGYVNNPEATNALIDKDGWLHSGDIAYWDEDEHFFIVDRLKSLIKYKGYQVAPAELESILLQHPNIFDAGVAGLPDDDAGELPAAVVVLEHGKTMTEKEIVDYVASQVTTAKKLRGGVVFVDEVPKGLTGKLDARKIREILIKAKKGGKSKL
# S16 viab conf: S16 Schwann cell cytotoxicity, confirmatory. shares compounds with PMP22 txn prim. S16 Schwann cells viability, CellTiter-Glo ATP luminescence, 24 h. Potency, µM (top dose mostly 57.5 µM), without a hit: at the top dose activity change, negative = viability loss, actives largely listed as cytotoxic. 690 tested, 7% active. AID 1508641; also: potency is read from the fitted curve at half-maximal effect; % is scaled to controls: 0 for no effect and ±100 for the full control effect
# PMP22 txn conf: PMP22 transcription modulation, confirmatory; shares compounds with PMP22 txn prim; S16 Schwann cells Pmp22-F2sN, dual luciferase, 24 h; Potency, µM (highest dose often 57.5 µM), for the others: at the top dose activity change, negative = inhibition, actives largely listed as inhibitors; 690 tested, 22% active; AID 1508646; active = clear falling dose curves in both reporters; inconclusive = both reporters move, but less clearly or upward; inactive = either reporter flat; the % is the FLuc reporter signal; also: potency is read from the fitted curve at half-maximal effect
# Starred values were filed as active, the others as inactive; i = inactive; ? = inconclusive; / = not tested or not shown. Rows were chosen to be rich in hits. Some 3.6% of all compounds tested hit in one or more screens of this group. Unless noted, calls follow the shape of the dose curve; as a rule, active = well fitted curve in the direction sought with a large enough effect; inconclusive = small, poorly fitted or top-dose-only effect, or another doubt; inactive = no such curve, though single readings can be large; an effect the other way counts as inactive or inconclusive.
SMILES,HTT promoter inh,HTT-AS act,PMP22 txn prim,S16 F2sN tox,SKOV3 invasion,mTORC1 inh,NLuc sat counter,NLuc Km ctr,FLuc counter,S16 viab conf,PMP22 txn conf
O=C(Cn1c(=O)c2ccccc2n(CC(=O)Nc2ccccc2F)c1=O)NCCc1ccccc1,-0.5%,-7.4%,-7.1%,0.1%,i,-11.7%,/,/,/,/,/
COc1ccc(-c2nnc(SCC(=O)NCc3ccccc3)nc2-c2ccc(OC)c(OC)c2)cc1OC,?,-40.7%,7.27µM*,1.0%,-10.0%,-12.1%,?,?,4.9%,-5.7%,?
Cc1cccn2c(=O)c3cc(C#N)c(=O)n(-c4nnc(SCc5ccc(F)cc5)s4)c3nc12,-14.2%,-4.5%,10µM*,?,2.1%,-4.7%,-6.9%,-1.5%,11.5%,8.3%,-28.4%
COc1ccc(Cl)cc1NC(=O)CSc1nc2ccccc2nc1N1CCCCC1,-16.0%,-17.3%,12.7µM*,8.4%,3.8%,-1.5%,-8.7%,8.9%,-3.8%,-9.3%,-33.4%
COc1cccc(NC(=O)Cn2c(=O)oc3cc(S(=O)(=O)N4CCCCC4)ccc32)c1,?,-40.4%,-36.6%,3.0%,?,0.0%,/,/,/,/,/
CCc1ccc(NC(=O)Cn2nnc(C(=O)Nc3cc(C)ccc3OC)c2N)cc1,-25.9%,-13.2%,?,14.0%,-0.8%,-7.0%,/,/,/,/,/
CSc1nc2c(sc3ccccc32)c(=O)n1Cc1ccc(C)cc1,-3.0%,-1.6%,?,-11.9%,?,-0.8%,/,/,/,/,/
COc1ccc(C)cc1NC(=O)Cn1c(=O)cc(C)c2c(C)nn(C)c21,2µM*,-93.6%,7.61µM*,-13.1%,1.1%,-2.8%,-3.5%,0.1%,1.1%,-13.9%,?
O=C(NCCSc1c[nH]c2ccccc12)c1ccccc1Cl,-22.4%,-16.1%,?,?,-2.1%,1.2%,?,?,-12.2%,1.2%,-24.6%
CCN(C(=O)CSc1nc(-c2ccccc2)no1)c1cccc(C)c1,3.16µM*,-75.7%,12.9µM*,-8.5%,-22.5%,6.1%,19.3µM*,4.85µM*,-12.6%,?,35.0%
CCOC(=O)C1CCN(C(=O)c2ccc3c(=O)n4nc(Nc5ccccc5)sc4nc3c2)CC1,-34.1%,-25.6%,5.32µM*,4.2%,i,-4.6%,?,?,?,5.9%,-23.1%
COc1cc(Cl)c(NS(=O)(=O)c2cc(-c3cc(C)no3)ccc2OC)c(OC)c1,-25.0%,-35.6%,-24.1%,0.4%,4.8%,?,/,/,/,/,/
O=C(Cn1cc(C(=O)C2CCCCC2)c2ccccc21)Nc1ccccc1Cl,?,-33.7%,9.46µM*,-22.5%,7.7%,-9.1%,-4.8%,8.1%,-8.8%,-9.7%,?
Cc1c(Cl)cccc1NC(=O)Cn1c(=O)n(Cc2ccco2)c(=O)c2sc3ccccc3c21,-4.8%,-7.0%,12.7µM*,0.6%,i,-9.9%,-2.7%,9.0%,2.6%,-37.8%,15.4µM*
COc1ccc(NC(=O)C2CCCN(c3nnc(C)c4c(C)n(-c5ccccc5)nc34)C2)cc1Cl (centres undefined),?,-36.9%,20µM*,?,?,?,-8.6%,-0.8%,27.8%,43.2µM*,?
Cc1ccc(-c2nc3ccccc3[nH]2)cc1NC(=O)COc1ccc(Cl)cc1Cl,?,-13.8%,0.2%,?,-9.9%,-1.4%,/,/,/,/,/
COc1ccc(N2CCN(C(=O)c3ccc4c(c3)N(Cc3ccc(F)cc3)C(=O)c3ccccc3S4=O)CC2)cc1 (centres undefined),?,-24.5%,?,15.1%,19.4%,-8.0%,0.153µM*,0.122µM*,1.1%,-1.6%,-17.3%
CCC[C@H]1C[C@H](C(=O)N[C@@H]([C@@H]2O[C@@H](SC)[C@@H](O)[C@@H](O)[C@@H]2O)[C@H](C)Cl)N(C)C1,-6.3%,-5.9%,/,/,12.3%,/,/,/,/,/,/
CCOC(=O)c1c(C)oc2nc(C)nc(NCCc3ccc(OCC)cc3)c12,?,-32.0%,14.2µM*,-26.6%,-23.3%,5.7%,?,?,-10.1%,-11.4%,?
O=C(CCS(=O)(=O)c1ccccc1)N(Cc1cccnc1)c1nc2ccc(Cl)cc2s1,0.1%,2.2%,?,?,5.5%,0.5%,/,/,/,/,/
COc1ccc(Nc2c3c(nc4ccc(NC(=O)c5cc(Cl)ccc5OC)cc24)CCCC3)cc1OC,?,-94.7%,4.74µM*,?,?,0.3%,-13.1%,-2.4%,12.1%,13.7µM*,9.68µM*
CCN(C(=O)CSc1nc2ccccc2nc1Cc1ccc(F)cc1)c1cccc(C)c1,-18.4%,-22.3%,-50.8%,-15.1%,42.6%,3.9%,/,/,/,/,/
CCSc1ncc(Cl)c(C(=O)Nc2c(C(=O)Nc3cccc(C)c3)oc3ccccc23)n1,-5.4%,-2.3%,-11.1%,0.7%,-14.3%,-3.4%,/,/,/,/,/
CC(C)OCCCNc1ncnc2sc3c(c12)CCCC3,?,-39.0%,14.1µM*,-10.0%,i,-20.2%,-2.6%,-2.7%,-8.7%,-7.5%,-5.9%
C=CC[N+]1([C@H]2C[C@H]3[C@@H]4CC[C@H]5C[C@H](O)[C@@H](N6CCOCC6)C[C@]5(C)[C@@H]4CC[C@]3(C)[C@H]2OC(C)=O)CCCC1,-1.7%,-7.4%,/,/,-14.1%,/,/,/,/,/,/

# Source: PubChem BioAssay
